Records with an inconclusive call do not appear. The source made the active and inactive calls. Calls follow the shape of the dose curve; as a rule, active = well fitted curve in the direction sought with a large enough effect in the repeat runs; inconclusive = weak or mixed curves; inactive = no such curve, though single readings can be large; an effect the other way counts as inactive or inconclusive.
Legend:
[1] = qHTS RealTime-Glo MT Cell Viability Assay in HEK293 cells - 32 hour (AID 1224868); also: top concentration of the series differs between compounds; nearly all actives have a fitted effect of over 50% in size
Summary of the method: (§1)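 Luminescence generated by NanoLuc from substrate produced by living HEK293 cells served as the viability signal. Each value reflects the reading at its stated time point during continuous 40 h compound exposure at 37 C.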

[2] = A CellTox Green Cytotoxicity Assay to monitor cytotoxicity in HEK293 cells - 0 hour (AID 1224869); also: nearly all actives have a fitted effect of over 50% in size
Summary of the method: (§2)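 Real-time, in one plate: 600 HEK293 cells/well with dead-cell DNA dye, pinned compound after 5 h, 37 C incubation over 40 h; viable cells give no appreciable fluorescence.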

[3] = qHTS RealTime-Glo MT Cell Viability Assay in HepG2 cells - 40 hour (AID 1224870); also: nearly all actives have a fitted effect of over 50% in size
Summary of the method: (§3)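 Real-time viability: cells seeded at 600 per well together with NanoLuc and cell-permeant prosubstrate, compounds added after 5 h incubation. Luminescence tracked at 0, 8, 16, 24, 32 and 40 h of exposure.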

[4] = A CellTox Green Cytotoxicity Assay to monitor cytotoxicity in HEK293 cells - 40 hour (AID 1224871); also: nearly all actives have a fitted effect of over 45% in size
Summary of the method: as §2

[5] = qHTS RealTime-Glo MT Cell Viability Assay in HEK293 cells - 16 hour (AID 1224872); also: top concentration of the series differs between compounds; nearly all actives have a fitted effect of over 50% in size
Summary of the method: as §1

[6] = qHTS RealTime-Glo MT Cell Viability Assay in HepG2 cells - 8 hour (AID 1224873); also: nearly all actives have a fitted effect of over 55% in size
Summary of the method: as §3

[7] = qHTS RealTime-Glo MT Cell Viability Assay in HEK293 cells - 40 hour (AID 1224874); settings: RealTime-Glo luminescence, active compounds read low; also: nearly all actives have a fitted effect of over 50% in size
Summary of the method: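 Kinetic, non-lysing viability readout. Seed HEK293 (600/well) with reagent, incubate 5 h at 37 C/5% CO2, pin 23 nL compound in DMSO, incubate at 37 C, read luminescence at 0, 8, 16, 24, 32, 40 h.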

[8] = A CellTox Green Cytotoxicity Assay to monitor cytotoxicity in HEK293 cells - 24 hour (AID 1224875); also: series mostly up to about 77 µM; nearly all actives have a fitted effect of over 45% in size
Summary of the method: as §2

[9] = A CellTox Green Cytotoxicity Assay to monitor cytotoxicity in HepG2 cells - 16 hour (AID 1224876); also: nearly all actives have a fitted effect of over 45% in size
Summary of the method: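 Cytotoxicity was tracked as dead-cell DNA fluorescence in HepG2 cells treated with test compounds at 37 C; each time-point value comes from one kinetic series spanning 0, 8, 16, 24, 32 and 40 h.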

[10] = qHTS RealTime-Glo MT Cell Viability Assay in HepG2 cells - 32 hour (AID 1224877); also: nearly all actives have a fitted effect of over 55% in size
Summary of the method: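 Tox21 10K library screened in qHTS format on HepG2 cells carrying RealTime-Glo reagents. Compounds were added after a 5 h preincubation, and the luminescent signal from continuous culture was measured repeatedly during 40 h treatment.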
% is scaled to controls: 0 for no effect and ±100 for the full control effect.

CN(C)CCC[C@@]1(c2ccc(F)cc2)OCc2cc(C#N)ccc21
inactive: outcome [1] | outcome [2] | outcome [3] | Potency [4] | outcome [5] | outcome [6] | max response [7] -9.59% | Potency [8] | Potency [9] | outcome [10]

CCCC(=O)OC
inactive: outcome [1] | outcome [2] | outcome [3] | Potency [4] | outcome [5] | outcome [6] | max response [7] -2.73% | Potency [8] | Potency [9] | outcome [10]

CCCOc1ccc(C(=O)OCCN(CC)CC)cc1N
inactive: outcome [1] | outcome [2] | outcome [3] | Potency [4] | outcome [5] | outcome [6] | max response [7] 0.981% | Potency [8] | Potency [9] | outcome [10]

CCCCC(CC)CCC(CC(C)C)OS(=O)(=O)O (configuration not stated)
inactive: outcome [1] | outcome [2] | outcome [3] | Potency [4] | outcome [5] | outcome [6] | max response [7] -2.38% | Potency [8] | Potency [9]

CCOC(=O)[C@H](CCc1ccccc1)N[C@H]1CS[C@H](c2cccs2)CN(CC(=O)O)C1=O
inactive: outcome [1] | outcome [2] | outcome [3] | Potency [4] | outcome [5] | outcome [6] | max response [7] 0.833% | Potency [8] | Potency [9] | outcome [10]

Cc1ccc(S(=O)(=O)NC(=O)NN2CC3CCCC3C2)cc1 (configuration not stated)
inactive: outcome [1] | outcome [2] | outcome [3] | Potency [4] | outcome [5] | outcome [6] | max response [7] 5.04% | Potency [8] | Potency [9] | outcome [10]

CC(=O)c1ccc(O)c(C(N)=O)c1
inactive: outcome [1] | outcome [2] | outcome [3] | Potency [4] | outcome [5] | outcome [6] | max response [7] 2.03% | Potency [8] | Potency [9]

CC(C)(C)OC=O
inactive: outcome [1] | outcome [2] | outcome [3] | Potency [4] | outcome [5] | outcome [6] | max response [7] 8.37% | Potency [8] | Potency [9] | outcome [10]

CC1(C)C(=O)C(C)(C)C1=O
inactive: outcome [1] | outcome [2] | outcome [3] | Potency [4] | outcome [5] | outcome [6] | max response [7] 6.04% | Potency [8] | Potency [9] | outcome [10]

CC(C)(C)c1ccc(C(=O)CCCCl)cc1
inactive: outcome [1] | outcome [2] | outcome [3] | Potency [4] | outcome [5] | outcome [6] | max response [7] -1.09% | Potency [8] | Potency [9] | outcome [10]

CCCCCCCCOCCC#N
inactive: outcome [1] | outcome [2] | outcome [3] | Potency [4] | outcome [5] | outcome [6] | max response [7] -1.56% | Potency [8] | Potency [9] | outcome [10]

Cc1cc(N)no1
inactive: outcome [1] | outcome [2] | outcome [3] | Potency [4] | outcome [5] | outcome [6] | max response [7] 13.5% | Potency [8] | Potency [9] | outcome [10]

CCCCCCCCC1CO1 (configuration not stated)
inactive: outcome [1] | outcome [2] | outcome [3] | Potency [4] | outcome [5] | outcome [6] | max response [7] -0.591% | Potency [8] | Potency [9] | outcome [10]

N#Cc1cc(NC(=O)C(=O)O)c(Cl)c(NC(=O)C(=O)O)c1
inactive: outcome [1] | outcome [2] | outcome [3] | Potency [4] | outcome [5] | outcome [6] | max response [7] -0.333% | Potency [8] | Potency [9] | outcome [10]

COC(=O)c1ccc(C(=O)O)cc1
inactive: outcome [1] | outcome [2] | outcome [3] | Potency [4] | outcome [5] | outcome [6] | max response [7] 1.5% | Potency [8] | Potency [9] | outcome [10]

C/C=C(\C)C(=O)OC/C=C(\C)CCC=C(C)C
inactive: outcome [1] | outcome [2] | outcome [3] | Potency [4] | outcome [5] | outcome [6] | max response [7] 7.26% | outcome [10]

CCCc1ccc(O)c(OC)c1
inactive: outcome [1] | outcome [2] | outcome [3] | Potency [4] | outcome [5] | outcome [6] | Potency [8] | Potency [9] | outcome [10]

CC(C)(C)NCC(O)COc1cccc2c1CCC(=O)N2 (configuration not stated)
inactive: outcome [1] | outcome [2] | outcome [3] | Potency [4] | outcome [5] | outcome [6] | Potency [8] | Potency [9]

CC(=O)OC1CCC(C(C)(C)C)CC1 (configuration not stated)
inactive: outcome [1] | outcome [2] | outcome [3] | Potency [4] | outcome [5] | outcome [6] | max response [7] 0.815% | Potency [8] | outcome [10]

O=C(c1ccccc1)c1cccc(O)c1
inactive: outcome [1] | outcome [2] | outcome [3] | Potency [4] | outcome [5] | outcome [6] | Potency [8]

CC(=O)Nc1ccc(OCCOCCOc2ccc(NC(C)=O)cc2)cc1
inactive: outcome [1] | outcome [2] | outcome [3] | Potency [4] | outcome [5] | outcome [6] | max response [7] -1.67% | Potency [9] | outcome [10]

Cc1ccc(O)c([N+](=O)[O-])c1
inactive: outcome [1] | outcome [2] | outcome [3] | Potency [4] | outcome [5] | outcome [6] | max response [7] -15.2% | Potency [8] | outcome [10]

O=P(O)(O)C(O)(Cc1cccnc1)P(=O)(O)O
inactive: outcome [1] | outcome [2] | outcome [3] | Potency [4] | outcome [5] | outcome [6] | max response [7] -1.75% | Potency [8] | Potency [9] | outcome [10]
